Several values for one entry are separate records, joined by “and”; a condition that tells them apart may be missing. Identical values can stand only once. Compounds without any hit were thinned out: in the full panel of roughly 83,000, 20% have a hit.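 Method: cells in 96-well plates; compound added at one concentration; 48 h incubation; percent growth measured; values under 10 scored active.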 Unmarked numbers belong to inactive results. Activity calls are given as the source filed them.

This assay concerns MDA-MB-468 breast. Put plainly: NCI-60 one-dose screen, 48 h (100 = growth as untreated, 0 = no growth, -100 = all killed). Particulars: 10 µM unless noted.
Regarding `CCOc1ccc(NC(=O)Nc2ccc(OCC)cc2)cc1`, the growth is 106%. Consider `COc1ccccc1N1CCCCC1`, for which the growth is 118%. In the case of `C=C1CCC2C(C)(CO)C(O)CCC2(C)C1C/C=C1/C(=O)OCC1Oc1ccccc1C` (stereo unspecified) it was 60%; in that of `COc1ccc(C2=C(c3cccc(OC)c3)C(=O)c3ccc(C)nc3C2=O)cc1`, -60.8% (active); in that of `C=CCOc1c(Br)cc(Br)cc1Br`, 96.8%. Next, `CSc1nc(NCCO)c(C#N)c(-c2cccc([N+](=O)[O-])c2)n1`: 105%; `OCCNc1ccccc1`: 99.4%; `NC(=NCCCOc1ccc(F)cc1)Nc1ccc(Cl)c(Cl)c1`: 41%.

On to `O=C(CN1CCN(c2ccccc2)CC1)N1CCN(c2nnc(-c3ccc(Cl)cc3)c(-c3ccc(Cl)cc3)n2)CC1`, for which the growth is 78.7%. Regarding `Clc1ccc2c(c1)C(N1CCNCC1)=Nc1ccccc1O2`, the growth was -48.3% (active).

In the case of `Cc1cc(C(=O)NN)c(C#N)c(=O)[nH]1`, the growth was 122%. Next, `CC(O)CCC(C)[N+](=O)[O-]` (stereo unspecified): 107%; `Oc1c(CN2CCCCC2)ccc2cccnc12`: 72.3% and 81.8%; `Brc1cc(-c2cc(-c3ccc4c(c3)OC=CO4)[nH]n2)cs1`: 30%. Regarding `Cc1cccc(NC(=O)c2sc3nc4c(cc3c2N)CCCC4)c1`, the growth was 24.7%. Next, `Cc1nnc2c3nnc(-c4ccc(Cl)cc4)n3c3ccccc3n12`: 100%. Next, `COc1cc(CSc2nc3ccc(C)cc3c(=O)n2Cc2ccccc2)cc(OC)c1OC`: -25.1% (active).

For `COc1cc(Cn2c(-c3ccccc3)c(Cl)c3c2-c2oncc2CC3)cc(OC)c1`, the growth was 114%.

Consider `COc1cc(Nc2ccnc3ccc(Br)cc23)cc(OC)c1OC`, for which the growth is 14.9%. `COc1cccc2nc(Nc3cccc(NC(=O)c4ccc(N5CCN(C)CC5)c(C(F)(F)F)c4)c3)ccc12`: the growth is 20.2%.

In the case of `CCCCCCC(C)CC1=C(O)c2ccccc2C(=O)C1=O` (stereo unspecified), the growth is 1.43% (active). In the case of `Cc1ccc(C(=O)CSc2nc3ccccc3c(=O)n2C)cc1` it was 82.6%; in that of `O=C(Nc1ccccc1)Nc1ccc2cc3ccc(NC(=O)Nc4ccccc4)cc3nc2c1`, -57.8% (active); in that of `CCCCCCC/C=C/[C@H]1O[C@]23C(=O)C[C@@]4(C[C@@H](OC5OC(CO)C(O)C(O)C5O)C[C@@H]4[C@H]2C=C1C)OC3=O` (stereo partly specified), 25.7%. Next, `CC1CCC(C(C)C)C(NN)C1` (stereo unspecified): 110%. As to `C=C1C(=O)O[C@H]2[C@H]1CC/C(COC(=O)NCc1ccc(OC)c(OC)c1)=C\CC[C@@]1(C)O[C@@H]21`, the growth is 24.3%.

The values above are taken from PubChem BioAssay (NCI).
